Most compounds without a hit are left out; they make up all but 3.7% or so of the library.
Mtb bLac sens = beta-lactam sensitization of Mtb H37Rv. M. tuberculosis H37Rv growth with meropenem, percent inhibition. inhibition, % at 25 µM. 330,000 compounds, 0.27% hits. AID 434955; call rule not given here;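 further: growth measured after seven days incubation then overnight dye step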
Mtb FBA inh = inhibitors of M. tuberculosis fructose-bisphosphate aldolase. 360,000 compounds, 2.3% hits. purified M. tuberculosis FBA, fluorescence read-out. inhibition, % at 1 µM. P9WQA3
Target sequence (P9WQA3 whole entry, looked up): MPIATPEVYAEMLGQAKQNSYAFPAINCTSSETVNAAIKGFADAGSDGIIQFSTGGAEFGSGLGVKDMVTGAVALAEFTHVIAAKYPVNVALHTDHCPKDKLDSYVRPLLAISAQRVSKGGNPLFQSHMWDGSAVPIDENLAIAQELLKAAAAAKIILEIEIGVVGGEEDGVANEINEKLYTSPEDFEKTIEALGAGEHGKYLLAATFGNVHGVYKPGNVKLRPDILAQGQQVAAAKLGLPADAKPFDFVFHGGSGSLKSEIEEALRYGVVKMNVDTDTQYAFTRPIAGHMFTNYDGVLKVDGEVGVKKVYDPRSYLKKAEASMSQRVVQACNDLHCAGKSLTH
Mtb UGM inh = inhibitors of M. tuberculosis UDP-galactopyranose mutase | AID 504406 | purified UGM, fluorescence polarization probe displacement | inhibition, % at 10 µM | P9WIQ1 | 320,000 compounds, 0.06% hits; in the data active means inhibition above about 10%, passing the limit was not always enough
Rv3671c inh = Rv3671c (M. tuberculosis) protease inhibition; 320,000 compounds, 0.048% hits; inhibition, % at 5.96 µM; P9WHR9; in the data active means inhibition above about 38%;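 further: extracellular domain of Rv3671c used as enzyme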
FadD28 FP inh = inhibitors of Mycobacterium tuberculosis FadD28 bisubstrate binding; FadD28 bisubstrate probe binding, fluorescence polarization; inhibition, % at 12.5 µM; 360,000 compounds, 0.22% hits; AID 588549; in the data active means inhibition above about 8.5%, passing the limit was not always enough
GDH-TPI counter-1 = counter-screen for M. tuberculosis FBA inhibitors: GDH-TPI coupled enzymes | 360,000 compounds, 1.2% hits | inhibition, % at 4.8 µM | GDH-TPI coupled enzyme counterscreen, NADH absorbance; in the data active means inhibition above about 30%
Mtb FBA inh conf = Mtb FBA inhibition, confirmed | shares compounds with Mtb FBA inh | purified M. tuberculosis FBA, fluorescence read-out | inhibition, % at 1 µM | 5,600 compounds, 78% hits | AID 651616
GDH-TPI counter-2 = GDH-TPI inhibition counter-screen for FBA inhibitors. shares compounds with Mtb FBA inh. GDH-TPI coupled enzyme counterscreen, fluorescence. inhibition, % at 1 µM. 5,600 compounds, 81% hits. AID 652141; in the data active means inhibition above about 10%
Of the large screens only hits and unclear results are named; the others gave an inactive call (follow-up assays come after a bar, where shown). Unless noted, no stated cut-off is given here; in the data, active means inhibition above about 27%; inactive means the rest.

CCCCC(=O)N(C)c1c(C)nc2ccc(C(=O)N3CCN(c4ccccc4)CC3)cn12	none (no result: Mtb bLac sens, Mtb UGM inh, Rv3671c inh)
CC[C@]12C(=O)N(C)C[C@H]([C@@H]3C(=O)N(C)C(=O)[C@@H]31)N2C(=O)c1ccc(C)cc1	none (no result: Mtb bLac sens, Mtb UGM inh, Rv3671c inh)
COc1ccc(OC)c2c1CC(C)(C)NC2=O	Mtb FBA inh 74 | Mtb FBA inh conf 33 | GDH-TPI counter-2 32
Cc1ccc(N2C(=O)C3C4C=CC(CNC(=S)Nc5cccc(Cl)c5)(O4)C3C2=O)cc1 (stereo unspecified)	none
CC(=O)Nc1ncnc2c1c(-c1ccc(Cl)cc1)nn2C(C)(C)C	Mtb FBA inh 50 | Mtb FBA inh conf 81 | GDH-TPI counter-2 75
Cc1ccc2cc(C)c(SCC(=O)NCc3ccco3)nc2c1	none
O=C(CCNC(=O)c1ccc([N+](=O)[O-])cc1)Nc1ccccc1N1CCCCC1	none
CC1=CN2CC(O)CN=C2C=C1 (stereo unspecified)	Mtb FBA inh 38 | Mtb FBA inh conf 128 | GDH-TPI counter-2 97
CCC(=O)Nc1cccc(C2=NN(c3ccccc3)C(c3ccc(OC)cc3)C2)c1 (stereo unspecified)	Mtb FBA inh 77 | Mtb FBA inh conf 104 | GDH-TPI counter-2 69
CC1=C(C(=O)N2CCOCC2)CC(CC(=O)NCc2ccco2)C(=O)N1CCC1=CCCCC1 (stereo unspecified)	none (no result: Mtb bLac sens, Mtb UGM inh, Rv3671c inh)
CCN(CC)C(=O)c1ccccc1NS(C)(=O)=O	none
CCOC(=O)N1CCN(Cc2nc3cc([N+](=O)[O-])ccc3n2C)CC1	none
CC(=O)N1CCC2(CC1)CC(=O)c1cc(OCC(=O)N3CCC4(CC3)OCCO4)ccc1O2	Mtb FBA inh 58 | Mtb FBA inh conf 27 | GDH-TPI counter-2 25
COc1cc(C=C(C#N)c2ccc([N+](=O)[O-])cc2)ccc1O	none (no result: Mtb bLac sens, Mtb UGM inh, Rv3671c inh)
CC(=O)Nc1ccc(C=C(C#N)c2ccc(C)cc2)cc1	none (no result: Mtb bLac sens, Mtb UGM inh, Rv3671c inh)
COc1cc2c(cc1OC)-c1cc(Nc3ccc(F)cc3)nc(=O)n1CC2	none
CCN(CC)c1ccc(-c2c(C#N)c(N)nc(OC)c2C#N)cc1	Mtb FBA inh 55 | Mtb FBA inh conf 34 | GDH-TPI counter-2 25
O=C(N/N=C/c1ccc2c(c1)OCO2)c1cc(-c2ccc(F)cc2)nc2ccccc12	none
COc1ccc(-c2nc3ccccc3c(=O)[nH]2)cc1	none
COc1ccc(-c2nc3ccc(N4CCN(C)CC4)cc3c(=O)[nH]2)cc1	Mtb FBA inh 32.4 | Mtb FBA inh conf inactive | GDH-TPI counter-2 inactive
Cc1c(C=O)c2cc(OCc3ccccc3)ccc2n1C	none
COc1ccc2nc(CC(C)(C)CC(=O)O)c[n+]([O-])c2c1	Mtb FBA inh 64 | Mtb FBA inh conf active | GDH-TPI counter-2 active
CNc1ccc(-c2cc(OC)ccc2OC)cn1	Mtb FBA inh 98 (no result: Mtb bLac sens, Mtb UGM inh, Rv3671c inh) | Mtb FBA inh conf active | GDH-TPI counter-2 155
O=Cc1cn(CCC(=O)O)nc1-c1cccc(Br)c1	none
Cc1ccc2nc(-c3ccccc3)cn2c1	Mtb FBA inh 36.8 | Mtb FBA inh conf 98.9 | GDH-TPI counter-2 88.0
Cn1c(/C=C/c2ccccc2)nc2ccccc21	Mtb FBA inh 48 | Mtb FBA inh conf 199 | GDH-TPI counter-2 168
Cc1cc(N2CCN(C)CC2)nc2ccc(NC(=O)CCC(=O)NCCC(C)C)cc12	Mtb FBA inh 33.3, Mtb UGM inh inconclusive | Mtb FBA inh conf inactive | GDH-TPI counter-2 inactive
Cc1ccc(-c2cc[n+](Cc3ccccc3)cc2)cc1	Mtb FBA inh 67 | Mtb FBA inh conf active | GDH-TPI counter-2 active
Fc1cccc(-c2cc3nc(-c4ccccc4)cc(N4CCC5(CC4)OCCO5)n3n2)c1	Mtb FBA inh 53 | Mtb FBA inh conf inactive | GDH-TPI counter-2 inactive
Nc1c(-c2ccccc2)n[nH]c1-c1ccccc1	Mtb FBA inh 40 | Mtb FBA inh conf 72 | GDH-TPI counter-2 50
Clc1ccc(-c2nc3ccccc3[nH]2)cn1	Mtb FBA inh 72 | Mtb FBA inh conf 97 | GDH-TPI counter-2 84
CCOC(=O)N1CCC(NC(=S)Nc2ccc3nc(N4CCN(C)CC4)cc(C)c3c2)CC1	none

Assay outcomes (PubChem)
